Screens from PubChem BioAssay.
Chronic BCR inh = chronic active BCR signaling inhibition; ABC-DLBCL IkBa-CBG/CBR reporter, luminescence ratio, 4 h; Potency, µM (series often up to 46.1 µM), without a hit: at the top dose activity change, negative = inhibition, most hits filed as inhibitors; 340,000 compounds, 0.05% hits; active = well fitted inhibition curve with a large enough effect in the signal ratio, with a control signal flat, not every such curve was filed as active; inconclusive = small, poorly fitted or top-dose-only effect, or effect the other way, or a change in a side signal; the % refers to the signal ratio;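 also: potency is read from the fitted curve at half-maximal effect; plate controls were basal doxycycline-induced cells for no effect and cells given 10 µM MG132 for full effect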
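TMD8 human ABC-DLBCL cells with doxycycline-inducible IκBα–green luciferase fusion and unfused red luciferase, in 0.5% FBS medium; compounds up to 46 uM, 4 h at 37C. Green/red luminescence ratio, filter-overlap corrected, fitted to concentration-response curves.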
IL1B secr inh = inflammasome signaling inhibition, IL-1 beta readout; THP-1 LPS/ATP IL-1B secretion, AlphaLISA, 16 h; active compounds read low; activity change, % at 57.5 µM; 360,000 compounds, 4.7% hits; in the data active = activity change below about -50%; inconclusive = mostly about -30% to -49%; also: % is scaled to controls: 0 for no effect and ±100 for the full control effect
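THP-1 cells pretreated 1 hr with compounds (up to 57.5 uM final), then stimulated with LPS (250 ng/mL final) plus ATP (1.25 mM final); secreted IL-1B measured by AlphaLISA after 16 hr, decreased signal indicating inhibition.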
MCF10A rerep = inducers of DNA re-replication in MCF 10A breast cells; MCF 10A DNA re-replication, Hoechst nuclear intensity, 48 h; Potency, µM (series often up to 46.1 µM), inactives show at the top dose activity, positive = re-replication, most hits filed as activators; 350,000 compounds, 2.9% hits; also: potency is read from the fitted curve at half-maximal effect; % of control where 0% means no effect; nearly all actives have a fitted effect of over 50% in size
SW480 rerep = DNA re-replication induction in SW480 cells. SW480 DNA re-replication, Hoechst DNA content imaging, 48 h. Potency, µM (doses to about 46.1 µM), for inactives: at the highest dose re-replication activation, most hits filed as activators. 340,000 compounds, 1.8% hits. AID 624297; also: potency is read from the fitted curve at half-maximal effect; % of control where 0% means no effect; nearly all actives have a fitted effect of over 55% in size
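Quantitative HTS format with DMSO vehicle controls; 48 hr drug incubation at 37 C, then 40 min Hoechst staining and scanning imager measurement at 405 nm excitation.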
TDP1 cell noCPT = qHTS for Inhibitors of human tyrosyl-DNA phosphodiesterase 1 (TDP1): qHTS in cells in absence of CPT. 420,000 compounds, 15% hits. DT40 Tdp1-/- hTDP1 cells, no CPT, ATP luminescence, 48 h. Potency, µM (series often up to 46.2 µM), for inactives: at the highest dose activity change, negative = growth inhibition, actives largely listed as inhibitors. AID 686978, 2013; also: potency is read from the fitted curve at half-maximal effect; % is scaled to controls: 0 for no effect and ±100 for the full control effect; nearly all actives have a fitted effect of over 55% in size
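No-CPT arm: Tdp1-/-;hTDP1 DT40 cells (400/well) plus compounds, incubated ≥48 hr at 37 °C. Readout CellTiter-Glo luminescence.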
DT40 TDP1 CPT = growth inhibition of DT40 Tdp1-/-;hTDP1 cells with camptothecin (screen for TDP1 inhibitors) | Potency, µM (highest dose often 46.2 µM), inactives show at the top dose activity change, negative = growth inhibition, most hits filed as inhibitors | AID 686979 | chicken DT40 Tdp1-/-;hTDP1 cells + 20 nM CPT, ATP luminescence, 48 h | 420,000 compounds, 12% hits; also: potency is read from the fitted curve at half-maximal effect; % is scaled to controls: 0 for no effect and ±100 for the full control effect; nearly all actives have a fitted effect of over 55% in size
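Cell growth measured by CellTiter-Glo luminescence after a minimum 48 h, 37 C compound exposure with 20 nM CPT in Tdp1-knockout DT40 cells stably expressing hTDP1, seeded 400/well; qHTS titration format.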
Active calls of the source: *; ? = inconclusive; . = no result shown; [ ] = dose if it differs, or a comment. Hits are enriched below; roughly 19% of the tested compounds scored in any of these assays. Unless noted, calls follow the shape of the dose curve; as a rule, active = well fitted curve in the direction sought with a large enough effect; inconclusive = small, poorly fitted or top-dose-only effect, or another doubt; inactive = no such curve, though single readings can be large; an effect the other way counts as inactive or inconclusive.

SMILES | Chronic BCR inh | IL1B secr inh | MCF10A rerep | SW480 rerep | TDP1 cell noCPT | DT40 TDP1 CPT
CC(CCN1CCC(n2nccc2NC(=O)c2ccccc2Cl)CC1)c1ccccc1 (configuration not stated) | ? | -4.5 | -0.4% | 21.6% | -2.2% | ?
CC(=O)Nc1ccc(NC(=O)C2CCN(c3c(Cc4ccccc4)c(C)nc4ncnn34)CC2)cc1 | . | -20.6 | 18.6% | -2.6%[9.22 µM] | -28.3% | ?
CC(C)(C)OC(=O)N1CCC(c2cc(=O)n3[nH]c(-c4ccc(Cl)cc4)cc3n2)CC1 | -0.8% | 4.9 | 4.4% | -16.2% | 23.1µM* | 20.6µM*
CCOc1ccc(-n2c(O)c(/C=N/NC(=O)C3COc4ccccc4O3)c3ccccc3c2=O)cc1 (configuration not stated) | 4.4% | 11.8 | ? | 17.2% | ? | -18.3%
CCC(c1nnnn1Cc1ccc2c(c1)OCO2)N1CCN(c2ccc(F)cc2)CC1 (configuration not stated) | 1.6% | -14.4 | 19.2% | ? | ? | 20.6µM*
O=C(COc1ccc(C(=O)c2ccccc2)cc1)Nc1cccnc1 | 1.2% | -17.8 | 15.1% | -19.7% | 2.91µM* | 5.17µM*
COC(=O)[C@]12C(=O)NC[C@H](CN1c1ccc(Cl)c(C)c1)N2C | 0.4% | 0.0 | 6.0% | 2.5% | -2.6% | -1.1%
O=C(/C=C/c1ccco1)Nc1nc(-c2ccccn2)cs1 | ? | 124.1 | 136.7% | ? | 7.31µM* | 7.31µM*
COc1ccc(C)cc1S(=O)(=O)N1CCCC(C(=O)N2CCN(c3ccccc3F)CC2)C1 (configuration not stated) | 1.2% | -7.1 | 14.2% | ? | 23.1µM* | ?
COc1ccc(OCC(=O)Nc2c3c(nn2C(C)(C)C)CSC3)cc1 | ? | 8.8 | 11.0% | -4.6% | ? | -27.3%
CCc1cccc(NC(=O)C(c2ccccc2)N2Cc3ccccc3C2=O)c1 (configuration not stated) | . | . | . | . | -22.6% | ?
O=C(NCC(c1cccnc1)N1CCOCC1)c1cccc(Cl)c1 (configuration not stated) | 4.3% | 7.8 | 5.7% | -7.8% | -0.5% | -16.0%
COc1ccc(NC(=O)c2ccc3c(SCC(=O)O)c4c(nc3c2)CCCC4)cc1OC | . | . | . | . | 0.8% | 5.8%
O=C(/C=C/c1ccco1)Nc1ccccn1 | ? | 58.6 | 14.6µM* | 5.17µM* | 3.26µM* | 3.26µM*
COc1cc2c(=O)c(C(=O)c3ccc(C)c(C)c3)cn(Cc3ccccc3)c2cc1OC | . | . | . | . | ? | 14.6µM*
CCCCCc1c(-c2ccc(F)cc2F)ncn1CCc1ccccc1OC | . | -99.9* | . | . | 20.6µM* | ?
O=C(NCC(c1cccnc1)N1CCN(c2ccc(F)cc2)CC1)c1ccco1 (configuration not stated) | 11.3% | 30.4 | -2.4% | -1.8% | 16.4µM* | ?
COc1ccc(CCNC(=O)C(=O)N/N=C/c2cccs2)cc1OC | 1.4% | -7.3 | -5.4% | 1.2% | -0.5% | 6.1%
O=C(CN1CCN(Cc2ccccc2)CC1)N1CCCc2c1c(=O)oc1ccc(O)cc21 | 14.3% | 35.8 | 20.6µM* | 25.5% | ? | 23.1µM*
Cc1ccc(C(=O)Nc2nc(-c3ccc(F)cc3)cs2)o1 | ? | -14.8 | 1.9% | 1.1% | ? | ?
CCCCN(C)S(=O)(=O)c1ccc(C(=O)Nc2nnc(-c3ccco3)o2)cc1 | -2.4% | 20.4 | ? | 13µM* | 6.51µM* | 7.31µM*
COc1ccc(Nc2ncnc3sc4c(c23)CCCC4)cc1 | . | . | . | . | 0.0291µM* | 3.26µM*
